Laboratory results reported in PubChem BioAssay AID1159580 (chemical genetic matrix, 2015).
Values joined by “and” are separate entries in the source; they are usually repeats but may differ in a detail not shown here. Identical values can stand only once. The campaign covered roughly 5,500 compounds. About 2,000 (36%) were called active. About 18% were inconclusive and are not listed. Rule as the data show it: active = normalized growth mostly below about 0.91 (no sharp cut-off); inconclusive = no clear call, values can overlap the other calls; inactive = mostly above about 0.92. Some of the results follow.

Assay: chemical genetic growth profiling, strain panel (AID 1159580);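 also: tested at 20 µM; growth read once vehicle control cultures reached saturation at 30 °C; 1 = growth at the plate median or of vehicle wells; lower values mean less growth of the strain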
Settings: growth OD

Measured: normalized growth

Cc1cccc(C)c1NC1=NCCCS1
inactive: S. cerevisiae deletion strains, locus YJR075W, strain HOC1, stronger effect = lower value 1.03 | S. cerevisiae deletion strains, locus YKL009W, strain mrt4, stronger effect = lower value 0.968 | S. cerevisiae deletion strains, locus YKL068W, stronger effect = lower value 0.977 | S. cerevisiae deletion strains, locus YKL085W, strain MDH1 (second series), stronger effect = lower value 0.976 | S. cerevisiae deletion strains, locus YKL085W, strain MDH1, stronger effect = lower value 0.976 | S. cerevisiae deletion strains, locus YKL160W, strain elf1, stronger effect = lower value 1 | S. cerevisiae deletion strains, locus YKL190W, strain CNB1, stronger effect = lower value 1.01 | S. cerevisiae deletion strains, locus YKR001C, strain vps1, stronger effect = lower value 1 | S. cerevisiae deletion strains, locus YKR026C, strain gcn3, stronger effect = lower value 1 | S. cerevisiae deletion strains, locus YKR091W, strain srl3, stronger effect = lower value 1.01 | S. cerevisiae deletion strains, locus YLL001W, strain dnm1, stronger effect = lower value 0.959 | S. cerevisiae deletion strains, locus YLL026W, stronger effect = lower value 1 | S. cerevisiae deletion strains, locus YLL041C, strain sdh2, stronger effect = lower value 1.02 | S. cerevisiae deletion strains, locus YLR027C, strain aat2, stronger effect = lower value 1.01 | S. cerevisiae deletion strains, locus YLR039C, strain RIC1, stronger effect = lower value 0.997 | S. cerevisiae deletion strains, locus YLR058C, strain SHM2, stronger effect = lower value 0.996 | S. cerevisiae deletion strains, locus YLR102C, strain apc9, stronger effect = lower value 0.989 | S. cerevisiae deletion strains, locus YLR113W, strain HOG1, stronger effect = lower value 1.04 | S. cerevisiae deletion strains, locus YLR221C, strain rsa3, stronger effect = lower value 0.994 | S. cerevisiae deletion strains, locus YLR258W, strain gsy2, stronger effect = lower value 0.995 | S. cerevisiae deletion strains, locus YLR262C, strain YPT6 (second series), stronger effect = lower value 1.03 | S. cerevisiae deletion strains, locus YLR262C, strain YPT6, stronger effect = lower value 0.985 | S. cerevisiae deletion strains, locus YLR268W, strain sec22, stronger effect = lower value 0.978 | S. cerevisiae deletion strains, locus YLR320W, strain mms22, stronger effect = lower value 0.994 | S. cerevisiae deletion strains, locus YLR330W, strain CHS5, stronger effect = lower value 0.991 | S. cerevisiae deletion strains, locus YLR342W, strain FKS1 (second series), stronger effect = lower value 0.981 | S. cerevisiae deletion strains, locus YLR342W, strain FKS1, stronger effect = lower value 0.998 | S. cerevisiae deletion strains, locus YLR357W, strain rsc2, stronger effect = lower value 0.999 | S. cerevisiae deletion strains, locus YLR370C, strain arc18, stronger effect = lower value 1.03 | S. cerevisiae deletion strains, locus YLR371W, strain rom2, stronger effect = lower value 0.986 | S. cerevisiae deletion strains, locus YLR384C, strain iki3, stronger effect = lower value 0.993 | S. cerevisiae deletion strains, locus YLR418C, strain cdc73, stronger effect = lower value 0.986 | S. cerevisiae deletion strains, locus YML016C, strain PPZ1, stronger effect = lower value 0.998 | S. cerevisiae deletion strains, locus YML032C, strain rad52, stronger effect = lower value 0.998 | S. cerevisiae deletion strains, locus YML120C, strain ndi1, stronger effect = lower value 1.01 | S. cerevisiae deletion strains, locus YML124C, strain tub3, stronger effect = lower value 0.996 | S. cerevisiae deletion strains, locus YMR058W, strain fet3, stronger effect = lower value 1.02 | S. cerevisiae deletion strains, locus YMR078C, strain ctf18, stronger effect = lower value 0.98 | S. cerevisiae deletion strains, locus YMR125W, strain sto1, stronger effect = lower value 0.986 | S. cerevisiae deletion strains, locus YMR129W, stronger effect = lower value 1 | S. cerevisiae deletion strains, locus YMR205C, strain PFK2, stronger effect = lower value 1.01 | S. cerevisiae deletion strains, locus YMR223W, strain ubp8, stronger effect = lower value 0.969 | S. cerevisiae deletion strains, locus YMR231W, strain pep5, stronger effect = lower value 1 | S. cerevisiae deletion strains, locus YMR307W, strain GAS1, stronger effect = lower value 0.988 and 1 | S. cerevisiae deletion strains, locus YNL067W, strain RPL9B, stronger effect = lower value 1.04 | S. cerevisiae deletion strains, locus YNL071W, strain lat1, stronger effect = lower value 1.01 | S. cerevisiae deletion strains, locus YNL128W, strain TEP1, stronger effect = lower value 0.991 | S. cerevisiae deletion strains, locus YNL153C, strain GIM3, stronger effect = lower value 1.06 and 0.996 | S. cerevisiae deletion strains, locus YNL175C, strain NOP13, stronger effect = lower value 0.988 | S. cerevisiae deletion strains, locus YNL183C, strain NPR1, stronger effect = lower value 0.96 | S. cerevisiae deletion strains, locus YNL197C, strain WHI3, stronger effect = lower value 1.01 | S. cerevisiae deletion strains, locus YNL209W, strain ssb2, stronger effect = lower value 1.01 | S. cerevisiae deletion strains, locus YNL224C, strain SQS1, stronger effect = lower value 1 | S. cerevisiae deletion strains, locus YNL233W, strain BNI4, stronger effect = lower value 1.04 | S. cerevisiae deletion strains, locus YNL248C, strain rpa49, stronger effect = lower value 0.997 | S. cerevisiae deletion strains, locus YNL250W, strain rad50, stronger effect = lower value 0.926 | S. cerevisiae deletion strains, locus YNL271C, strain bni1, stronger effect = lower value 0.985 | S. cerevisiae deletion strains, locus YNL298W, strain CLA4, stronger effect = lower value 0.98 | S. cerevisiae deletion strains, locus YNL307C, strain MCK1, stronger effect = lower value 0.983 | S. cerevisiae deletion strains, locus YNL322C, strain KRE1 (second series), stronger effect = lower value 1.01 | S. cerevisiae deletion strains, locus YNL322C, strain KRE1, stronger effect = lower value 1.01 | S. cerevisiae deletion strains, locus YNR049C, strain mso1, stronger effect = lower value 0.999 | S. cerevisiae deletion strains, locus YNR052C, strain pop2, stronger effect = lower value 0.974 | S. cerevisiae deletion strains, locus YOL006C, strain TOP1, stronger effect = lower value 1.08 | S. cerevisiae deletion strains, locus YOL012C, strain htz1 1.34 | S. cerevisiae deletion strains, locus YOL147C, strain pex11, stronger effect = lower value 0.984 | S. cerevisiae deletion strains, locus YOR001W, strain rrp6, stronger effect = lower value 1.02 | S. cerevisiae deletion strains, locus YOR061W, strain CKA2, stronger effect = lower value 1 | S. cerevisiae deletion strains, locus YOR069W, strain VPS5, stronger effect = lower value 0.99 | S. cerevisiae deletion strains, locus YOR070C, strain gyp1, stronger effect = lower value 1.01 | S. cerevisiae deletion strains, locus YOR080W, strain dia2, stronger effect = lower value 0.999 | S. cerevisiae deletion strains, locus YOR083W, strain WHI5 (second series), stronger effect = lower value 0.998 | S. cerevisiae deletion strains, locus YOR083W, strain WHI5, stronger effect = lower value 1 | S. cerevisiae deletion strains, locus YOR106W, strain vam3, stronger effect = lower value 1.04 | S. cerevisiae deletion strains, locus YOR136W, strain idh2, stronger effect = lower value 0.995 | S. cerevisiae deletion strains, locus YOR144C, strain elg1, stronger effect = lower value 0.994 | S. cerevisiae deletion strains, locus YOR184W, strain ser1, stronger effect = lower value 0.976 | S. cerevisiae deletion strains, locus YOR231W, strain MKK1, stronger effect = lower value 1.02 | S. cerevisiae deletion strains, locus YOR265W, strain rbl2, stronger effect = lower value 1.01 | S. cerevisiae deletion strains, locus YOR270C, strain vph1, stronger effect = lower value 1.03 | S. cerevisiae deletion strains, locus YOR290C, strain snf2, stronger effect = lower value 1.01 | S. cerevisiae deletion strains, locus YOR316C, strain cot1, stronger effect = lower value 0.99 | S. cerevisiae deletion strains, locus YPL051W, strain arl3, stronger effect = lower value 0.999 | S. cerevisiae deletion strains, locus YPL055C, strain LGE1, stronger effect = lower value 1.1 | S. cerevisiae deletion strains, locus YPL078C, strain atp4, stronger effect = lower value 1.02 | S. cerevisiae deletion strains, locus YPL106C, strain sse1, stronger effect = lower value 1.01 | S. cerevisiae deletion strains, locus YPL240C, strain hsp82, stronger effect = lower value 0.999 | S. cerevisiae deletion strains, locus YPL241C, strain CIN2, stronger effect = lower value 1.01 | S. cerevisiae deletion strains, locus YPL256C, strain CLN2, stronger effect = lower value 1.04 | S. cerevisiae deletion strains, locus YPR119W, strain clb2, stronger effect = lower value 0.985 | S. cerevisiae deletion strains, locus YPR141C, strain kar3, stronger effect = lower value 0.982 | S. cerevisiae deletion strains, locus YPR163C, strain tif3, stronger effect = lower value 0.979 | S. cerevisiae deletion strains, locus YPR167C, strain met16, stronger effect = lower value 0.992 | S. cerevisiae deletion strains, strain wtn01, stronger effect = lower value 0.973 | S. cerevisiae strains, strain wild type, stronger effect = lower value 1
